The values that follow come from PubChem BioAssay (NCI).

Assay [1] is described as follows: NCI Yeast Anticancer Drug Screen. Data for the rad50 strain (AID 155).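 Note: 0% = growth of vehicle-only cultures of the same strain.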 The following applies: S. cerevisiae rad50 strain growth inhibition; at 50.0 µM; active compounds read high. A digest of the protocol:
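Growth of the mutant yeast was measured after compound exposure and referenced to vehicle-treated cultures.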

Assay [2] in a line: NCI Yeast Anticancer Drug Screen. Data for the mec2-1 strain (AID 157). The conditions noted are these: S. cerevisiae mec2-1 strain, at 50.0 µM, active compounds read high. A digest of the protocol: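 Test agents were screened against the mec2-1 yeast strain, with defined DNA repair or cell cycle alteration. Growth was scored as inhibition against vehicle-only controls.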
Assay [3] in a line: NCI Yeast Anticancer Drug Screen. Data for the sgs1 mgt1 strain (AID 161).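 Note: 0% = growth of cultures given vehicle only.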 The following applies: S. cerevisiae sgs1 mgt1 strain, at 50.0 µM, active compounds read high. A digest of the protocol:
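Mutant yeast exposed to compound; growth scored against vehicle-only wells.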

Assay [4] in a line: NCI Yeast Anticancer Drug Screen. Data for the cln2 rad14 strain (AID 165).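 Note: 0% = growth equal to vehicle treated cultures.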 The conditions noted are these: S. cerevisiae cln2 rad14 strain, at 50.0 µM, active compounds read high. A digest of the protocol:
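Growth of compound-exposed yeast (cln2 rad14 genotype) measured and expressed as inhibition relative to vehicle.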

Assay [5] in a line: NCI Yeast Anticancer Drug Screen. Data for the bub3 strain (AID 167). The conditions noted are these: S. cerevisiae bub3 mutant strain, at 50.0 µM, active compounds read high. A digest of the protocol:
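Whole-cell yeast assay. The mutant strain was incubated with compounds, and growth inhibition was determined by comparison with vehicle-treated cells.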

A short description of assay [6]: NCI Yeast Anticancer Drug Screen. Data for the mlh1 rad18 strain (AID 175). The conditions noted are these: S. cerevisiae mlh1 rad18 strain growth inhibition; at 50.0 µM; active compounds read high. A digest of the protocol: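 In this whole-cell yeast screen, a strain with altered DNA damage repair is challenged with compound, and its growth is measured against matched vehicle-treated controls.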

Each structure is given as a SMILES string. The panel holds about 79,000 compounds, 15% with a hit somewhere; the sample as a whole holds those more often. A number with no mark means an inactive call. The source made the active and inactive calls. Cut-off read from the data, not from the text of the source: active = growth inhibition above about 70%; inactive = the rest.

With `CC(=O)C(C)CO` (stereo not given), the growth inhibition is 14.2% in assay [1]; -21.1% in assay [2]; 5.5% in assay [3]; 8.55% in assay [4]; 9.2% in assay [5]; 13.7% in assay [6].
In the case of `O=C(Nc1cccc([N+](=O)[O-])c1)Oc1ccc(-c2ccccc2)cc1`, the growth inhibition was 17.9% in assay [1]; 36.2% in assay [2]; 18.5% in assay [3]; -3.75% in assay [4]; 57.7% in assay [5]; 25.4% in assay [6].
Take `O=S(=O)(O)C(O)Cc1cccc2ccccc12` (stereo not given): the growth inhibition is 2.2% in assay [1]; -8.25% in assay [2]; 1.3% in assay [3]; -40.2% in assay [4]; -17.8% in assay [5]; -0.3% in assay [6].
For the compound `COC(=O)c1c([N+](=O)[O-])ncn1C1CC(OC(C)=O)C(COC(C)=O)O1` (stereo not given), the growth inhibition in assay [1] was 15.2%; in assay [2], -4.9%; in assay [3], -1.9%; in assay [4] it was -30.8%; in assay [5], -17.7%; in assay [6] it was 5.25%.
Turning to `CN(CC(=O)NC(=O)c1ccccc1)c1ccccc1`, the growth inhibition was 4% in assay [1]; -2% in assay [2]; 8.85% in assay [3]; -0.75% in assay [4]; 11% in assay [5]; 3.2% in assay [6].
`CCCCCCCCCCCC(=O)NC(=S)Nc1cc(OC)ccc1OC`: the growth inhibition was -17.9% in assay [1]; -7.25% in assay [2]; -2.9% in assay [3]; -47.3% in assay [4]; -3.85% in assay [5]; -0.95% in assay [6].
Turning to `CC1CC[N-]CC1.CC1CC[N-]CC1.[Cl][Pt+2][Cl]`, the growth inhibition in assay [1] is -19.9%; in assay [2], -6.7%; in assay [3] it was -17.6%; in assay [4], -34%; in assay [5], -2.2%; in assay [6], 5.8%.
As for `C[N+]1(C)CCOC(O)(c2ccccc2)C1` (stereo not given), the growth inhibition is -29.6% in assay [1]; -34% in assay [2]; -27.4% in assay [3]; -2.85% in assay [4]; -59.1% in assay [5]; -18.6% in assay [6].
As for `Cc1c([N+](=O)[O-])cc(C(C)(C)C)c(OC(=O)CCl)c1[N+](=O)[O-]`, the growth inhibition in assay [1] is 99.5% (active); in assay [2] it was 99.7% (active); in assay [3] it was 99.6% (active); in assay [4], 99.2% (active); in assay [5], 99.4% (active); in assay [6] it was 99.5% (active).
In the case of `COc1cc(C=C2C(=O)NC(=O)NC2=O)ccc1OCc1ccccc1`, the growth inhibition in assay [1] was -0.15%; in assay [2], -1.5%; in assay [3], -1.1%; in assay [4] it was 3.3%; in assay [5], -22.3%; in assay [6], -42.6%.
Regarding `O=C(O)C(=O)O.[NH-]CC(O)CN(CC(O)CO)c1ccccc1.[Pt+2]` (stereo not given), the growth inhibition in assay [1] was 23.2%; in assay [2] it was 1.35%; in assay [3], 6.85%; in assay [4] it was 21.7%; in assay [5], -1.45%; in assay [6], 11.1%.
`Cc1cc(=O)n2ccnc2[nH]1`: the growth inhibition in assay [1] was 24.2%; in assay [2] it was 11.3%; in assay [3], 6.2%; in assay [4] it was 19.1%; in assay [5] it was 9.65%; in assay [6], 20.1%.
With `O=C1NC(=S)N/C1=C\c1ccco1`, the growth inhibition was 21.9% in assay [1]; 10.2% in assay [2]; 0.5% in assay [3]; 15.2% in assay [4]; 26.5% in assay [5]; 32% in assay [6].
For the compound `Cc1cc2c(cc1C)NC(=O)CC(c1ccccc1)=N2`, the growth inhibition was 18% in assay [1]; -7.8% in assay [2]; 4.15% in assay [3]; 3.3% in assay [4]; 28.9% in assay [5]; 10.8% in assay [6].
As to `COc1ccc2c(c1)C(=O)OCCC2`, the growth inhibition in assay [1] is 25.4%; in assay [2], 17.5%; in assay [3] it was -26.6%; in assay [4], 10.3%; in assay [5] it was -36.4%; in assay [6] it was -9.95%.
Turning to `COC(=O)c1cc([N+](=O)[O-])c(Br)s1`, the growth inhibition in assay [1] was 99.3% (active); in assay [2], 99.6% (active); in assay [3] it was 99.6% (active); in assay [4] it was 99.5% (active); in assay [5], 99.3% (active); in assay [6], 99.3% (active).
With `NC(CCC1CCCCC1)C(=O)O` (stereo not given), the growth inhibition was -7.75% in assay [1]; 6.8% in assay [2]; 0.5% in assay [3]; -3.65% in assay [4]; 22.6% in assay [5]; 3.7% in assay [6].
For the compound `CCOC(=O)C(CC(c1ccc2c(c1)OCO2)C(C(=O)N(C(C)C)C(C)C)[N+](=O)[O-])C(=O)OCC` (stereo not given), the growth inhibition in assay [1] is 54.9%; in assay [2], 21.4%; in assay [3] it was 60.5%; in assay [4], 16.2%; in assay [5], 11.8%; in assay [6], 26.4%.
Turning to `CC(=O)C1C(=O)C(=O)N(c2ccc(F)cc2)C1=O` (stereo not given), the growth inhibition was -17.4% in assay [1]; -15.5% in assay [2]; -5.4% in assay [3]; -6.95% in assay [4]; -25.9% in assay [5]; -27.3% in assay [6].
Take `Nc1ncnc2nc[nH]c12`: the growth inhibition in assay [1] was -8.7%; in assay [2], -6.7%; in assay [3], 13.9%; in assay [4] it was -24.7%; in assay [5], -12.1%; in assay [6] it was -5.7%.
